Screening data: PubChem, National Center for Advancing Translational Sciences (NCATS)
ELG1 repair inh = ELG1-dependent DNA repair inhibition; 2.3% of 330,000 active; Potency, µM (titrated, usually from 46.1 µM), for inactives: at the top dose activity change, negative = inhibition, usual class: inhibitors; HEK293T ELG1-luciferase reporter, luminescence, 16 h; DNA damage induced by 5-fluorouridine; also: potency is read from the fitted curve at half-maximal effect; nearly all actives have a fitted effect of over 55% in size
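DMSO vehicle served as the neutral condition. Each well held 2,000 cells given 5-fluorouridine plus compound; after 16 hr at 37 °C/5% CO2, ONE-Glo was added and luciferase measured 30 min later.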
DT40 TDP1 CPT = growth inhibition of DT40 Tdp1-/-;hTDP1 cells with camptothecin (screen for TDP1 inhibitors); 12% of 420,000 active; Potency, µM (series often up to 46.2 µM), for inactives: top-dose activity change, negative = growth inhibition, hits mostly inhibitors; chicken DT40 Tdp1-/-;hTDP1 cells + 20 nM CPT, ATP luminescence, 48 h; also: potency is read from the fitted curve at half-maximal effect; nearly all actives have a fitted effect of over 55% in size
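Chicken DT40 Tdp1-/- cells stably complemented with human TDP1 were seeded at 400 cells/well in medium containing 20 nM camptothecin, exposed to pin-transferred compounds, and grown at 37 °C for at least 48 hr. Viability was read as ATP luminescence.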
HT1080 IDH1KD tx = toxicity to HT-1080 IDH1 knockdown cells (counter line). HT-1080 IDH1 knockdown viability, ATP luminescence, 48 h. Potency, µM (titrated, usually from 46.1 µM), for inactives: at the highest dose activity, negative = toxicity, usual class: cytotoxic. 2% of 360,000 active;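 also: potency is read from the fitted curve at half-maximal effect; 0% = DMSO wells and -100% = cell-free medium wells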
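Cytotoxicity counter-line: IDH1KD HT-1080, 48 h, CellTiter-Glo. Curves classed by r2, magnitude and activity.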
HT1080-NT tox = kills 2HG-producing HT-1080-NT fibrosarcoma cells; HT-1080-NT fibrosarcoma viability, CellTiter-Glo ATP luminescence, 48 h; 1.6% of 360,000 active; Potency, µM (doses to about 46.1 µM), for inactives: top-dose activity, negative = less viability, actives largely listed as cytotoxic;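 also: NT is the 2HG producing partner of a matched IDH1 knockdown line; potency is read from the fitted curve at half-maximal effect; 0% = DMSO-treated cells and -100% = media-only wells without cells; nearly all actives have a fitted effect of over 55% in size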
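A 48-hour cytotoxicity screen used HT-1080-NT cells plated 2 hours before compound delivery. ATP-based CellTiter-Glo luminescence measured viability, normalized to DMSO and no-cell controls.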
DT40 TDP1 no CPT = qHTS for Inhibitors of human tyrosyl-DNA phosphodiesterase 1 (TDP1): qHTS in cells in absence of CPT; DT40 Tdp1-/- hTDP1 cells, no CPT, ATP luminescence, 48 h; Potency, µM (top dose mostly 46.2 µM), for the others: at the top dose activity change, negative = growth inhibition, actives largely listed as inhibitors; 15% of 420,000 active; AID 686978, 2013; also: potency is read from the fitted curve at half-maximal effect; nearly all actives have a fitted effect of over 55% in size
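Growth kinetics read by CellTiter-Glo luminescence after ≥48 hr at 37 °C. Cells: DT40 Tdp1-/- stably carrying human TDP1, 400 per well, compound exposure in the absence of CPT (DMSO vehicle).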
IL1B secr inh = inflammasome signaling inhibition, IL-1 beta readout. AID 743279. THP-1 LPS/ATP IL-1B secretion, AlphaLISA, 16 h; hits give low values. 4.7% of 360,000 active. activity change, % at 57.5 µM; in the data active = activity change below about -50%; inconclusive = mostly about -30% to -49%
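Secreted IL-1B measured by AlphaLISA bead assay after 16 h compound exposure of THP-1 cells; compounds (final up to 57.5 uM) added 1 h before LPS (250 ng/mL) and ATP (1.25 mM) stimulation; lower signal means less secretion.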
* hit, by the source's call; u = inconclusive; x = not tested or not shown; [ ] = remark or other dose. Only some compounds are listed: those with a hit (about 19% of all), similar ones and a draw of the others. Unless noted, calls follow the shape of the dose curve; as a rule, active = well fitted curve in the direction sought with a large enough effect; inconclusive = small, poorly fitted or top-dose-only effect, or another doubt; inactive = no such curve, though single readings can be large; an effect the other way counts as inactive or inconclusive. Unless noted, % is scaled to controls: 0 for no effect and ±100 for the full control effect.

SMILES	ELG1 repair inh	DT40 TDP1 CPT	HT1080 IDH1KD tx	HT1080-NT tox	DT40 TDP1 no CPT	IL1B secr inh
CC(C)Cn1c(=O)c2c(nc3n2CC(C)CN3Cc2ccccc2)n(C)c1=O (stereo not drawn)	-23.3%	-21.4%	-18.8%	-7.0%	-18.7%	-11.9
CCCCCC(=O)N1C[C@@H](n2cc(-c3ccc(F)cc3)nn2)[C@H](O)C[C@@H]1c1ccc(C)cc1	x	13µM*	u	-22.9%	8.2µM*	-19.9
Cc1ccc(C)c(S(=O)(=O)N2CCN(C(=O)c3n[nH]c(=O)c4ccccc34)CC2)c1	u	u	-11.1%	-10.6%	u	-4.3
C/C(N)=C(/C#N)C(=O)CSc1nc2ccccc2c(=O)n1-c1ccc(C)c(Cl)c1	6.51µM*	-0.7%	-5.9%	-5.6%	u	27.8
CCOC(=O)CN1C(=O)C(CC)Oc2ccccc21 (stereo not drawn)	-0.1%	-1.9%	-3.4%	10.2%	-17.6%	-0.1
CCOc1ccc(S(=O)(=O)Nc2cc(Cl)ccc2OC)c2cccnc12	x	14.6µM*	x	x	14.6µM*	x
Cc1cc(C)c2c(CC(=O)N3CCCC3)coc2c1	12.3%	3.8%	-1.3%	-3.3%	-22.0%	-11.7
Cc1cc(NC(=O)c2ccc3c(c2)OCCO3)ccc1NC(=O)c1cc2ccccc2o1	u	5.8µM*	u	u	4.61µM*	84.0
C/C(N)=C(/C#N)C(=O)CSc1nc2ccccc2c(=O)n1-c1ccccc1C	-16.4%	u	-9.5%	0.5%	u	47.3
CCOC(=O)[C@]12CCC=C1N(CCC1=CCCCC1)C(=O)[C@H](CC(=O)NCc1ccccc1)C2	x	u	-0.8%	2.2%	u	-1.2
CC(=O)Nc1ccc(-c2ccnc3c2CC(C(=O)NCc2ccco2)O3)cc1 (stereo not drawn)	x	0.184µM*	u	u	0.0065µM*	40.2
CCOc1ccc(CNC(=O)c2ccc3c(c2)N(CC)CCS3)cc1	-3.8%	u	9.6%	-4.2%	u	-25.9
Cc1cccc(NC(=O)Cn2c(SCC(=O)NCc3ccccc3)nc3ccccc32)c1C	x	-14.4%	x	x	-24.6%	x
Cc1ccc2[nH]c(O)c(N=Nc3nc4ccccc4s3)c2c1	u	10.3µM*	-0.9%	u	7.31µM*	17.9
Cc1[nH]c2ccccc2c1/C=C/c1ccc2ccccc2n1	x	u	x	x	-111.0%	x
CCCC[C@@H](CNC)NC[C@H](Cc1ccc(O)cc1)NCCc1ccc(OCC)cc1	21.9%	5.17µM*	-24.0%	u	3.26µM*	-26.8
CCOC(=O)c1cnn(-c2ccc(C(=O)Nc3ccc(C(C)=O)cc3)cc2)c1N	x	-2.4%	x	x	-24.0%	x
COc1ccc(NC(=O)C2(C)CCN2Cc2ccc3ccccc3c2)cc1OC (stereo not drawn)	x	u	u	-20.8%	u	-18.0
CCC1CN(C(=O)N2CCC(C(=O)NCc3ccccc3C)CC2)c2ccccc2O1 (stereo not drawn)	-15.2%	18.4µM*	-3.0%	0.0%	20.6µM*	13.7
c1ccc2c(c1)OCC(CN1CCCCC1)O2 (stereo not drawn)	x	8.4%	x	x	-5.0%	x
CCOC(=O)c1c(C)oc2nc(C)nc(N3CCN(c4cccc(C(F)(F)F)c4)CC3)c12	x	9.2µM*	x	x	5.17µM*	x
COC(=O)c1ccc(NC(=O)CCn2cnnn2)cc1	x	5.2%	x	x	6.9%	x
C=CCN1C(=O)C(O)(CC(=O)c2ccc(-n3cccc3)cc2)c2ccccc21 (stereo not drawn)	5.0%	u	-13.6%	-6.2%	u	4.5
CC(NCc1ccc2c(c1)n(C)c(=O)n2C)c1ccccc1 (stereo not drawn)	x	-14.5%	x	x	-0.6%	x
CCN(c1ccccc1)S(=O)(=O)c1cc(NC(=O)Nc2ccccc2C#N)ccc1Cl	20.6µM*	-23.5%	-22.1%	-10.6%	u	-10.2
